The list is not random: actives were taken first. Their share in the collection is about 3.8%.
HT1080-NT tox = kills 2HG-producing HT-1080-NT fibrosarcoma cells; HT-1080-NT fibrosarcoma viability, CellTiter-Glo ATP luminescence, 48 h; Potency, µM (top dose mostly 46.1 µM), for the others: at the highest dose activity, negative = less viability, usual class: cytotoxic; actives 1.6% (n = 360,000);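 further: NT is the 2HG producing partner of a matched IDH1 knockdown line; 0% = DMSO-treated cells and -100% = media-only wells without cells; nearly all actives have a fitted effect of over 55% in size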
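Read-out is CellTiter-Glo luminescence after 10 minutes at room temperature, following 48 hours' compound treatment of HT-1080-NT cells (750 cells/well, RPMI, 5% FBS, 37 degrees C).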
S2 tox = viability counter-screen for ATXN expression inhibitors; actives 0.49% (n = 400,000); Potency, µM (series often up to 56.7 µM), hits mostly cytotoxic; AID 651635; S2 cells (HEK-293 line with an ATXN2-luciferase reporter) viability, CellTiter-Fluor protease fluorescence, 24 h; further: nearly all actives have a fitted effect of over 40% in size
TGFb SMAD3 inh = inhibitors of TGF-b signaling. HepG2 CAGA-GFP TGF-b/SMAD3 reporter, GFP fluorescence, 18 h; TGF-beta stimulated, 500 pg/mL final. actives 1.2% (n = 410,000). Potency, µM (doses to about 46.1 µM), inactives show top-dose activity, negative = inhibition, usual class: inhibitors. AID 588855; further: on the % scale 0 is the no-effect control and ±100 the full control effect; nearly all actives have a fitted effect of over 65% in size
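HEPG2 CAGA-GFP, 1000 cells/well; 2 h settle, 37 C; cpd via pin tool; TGF-b 500 pg/mL final; 18 h, 37 C; GFP imaging ex488/em500-530; %Activity normalised to -TGF-b and +DMSO controls; CRC fit, curve class.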
HepG2 tox-1 = HepG2 cytotoxicity, counter-screen for TGF-b inhibitors; HepG2 CAGA-GFP viability, ATP luminescence, 18 h; Potency, µM (titrated, usually from 46.1 µM), for the others: at the highest dose activity change, negative = cytotoxicity, usual class: cytotoxic; actives 0.76% (n = 410,000)
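HepG2 CAGA-GFP cells (1000/well, DMEM with 1% FBS) received compound, then TGF-beta at 500 pg/mL final, and were incubated 18 hours at 37 degrees C. Viability was read by CellTiter-Glo luminescence. Media-only wells were set as complete cell-killing and DMSO as no toxicity.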
HT1080 IDH1KD tx = toxicity to HT-1080 IDH1 knockdown cells (counter line). HT-1080 IDH1 knockdown viability, ATP luminescence, 48 h. Potency, µM (top dose mostly 46.1 µM), without a hit: at the top dose activity, negative = toxicity, usual class: cytotoxic. actives 2% (n = 360,000);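 further: 0% = DMSO wells and -100% = cell-free medium wells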
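IDH1KD HT-1080 cells, 750/well, RPMI + 5% FBS; compound pinned after 2 h settling; 48 h, 37 °C; CellTiter-Glo luminescence; % activity normalised to DMSO and no-cell wells; curves fitted, classed by r2 and efficacy.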
ATXN2 expr inh = reduces ATXN2 reporter expression in HEK-293 cells; Potency, µM (doses to about 57 µM), for inactives: at the highest dose activity change, negative = inhibition, hits mostly inhibitors; actives 0.72% (n = 360,000); AID 1745845; HEK-293 ATXN2-luciferase reporter, luminescence, 24 h; further: on the % scale 0 is the no-effect control and ±100 the full control effect; nearly all actives have a fitted effect of over 55% in size
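ATXN2-luciferase reporter cells (luciferase flanked by upstream and downstream ATXN2 gene portions) were treated 24 h at 37 °C with compounds at up to 57 uM. SteadyGlo luminescence gave expression; GF-AFC fluorescence gave viability.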
TGFb CAGA inh = TGF-b pathway inhibition, cherry-pick retest; Potency, µM (series often up to 46.1 µM), for the others: at the top dose activity, negative = inhibition, most hits filed as inhibitors; HepG2 CAGA-GFP TGF-b reporter, GFP fluorescence, 18 h; cells stimulated with TGF-beta, 500 pg/mL; AID 720534; actives 63% (n = 1,600); shares compounds with TGFb SMAD3 inh; further: on the % scale 0 is the no-effect control and ±100 the full control effect; nearly all actives have a fitted effect of over 65% in size
HepG2 tox-2 = counter-screen for TGF-b inhibitors: cytotoxicity in HepG2 cells; actives 27% (n = 1,600); AID 720535; HepG2 CAGA-GFP viability, ATP luminescence, 18 h; cells stimulated with TGF-beta, 500 pg/mL; shares compounds with TGFb SMAD3 inh; Potency, µM (highest dose often 46.1 µM), for the others: top-dose activity, negative = cytotoxicity, actives largely listed as inhibitors; further: on the % scale 0 is the no-effect control and ±100 the full control effect; nearly all actives have a fitted effect of over 70% in size
CCL64 TGFb inh = TGF-b inhibition, CCL64 orthogonal assay; shares compounds with TGFb SMAD3 inh; CCL64 CAGA-GFP reporter, TGF-b stimulated, GFP fluorescence, 18 h; Potency, µM (doses to about 46.1 µM), for inactives: at the top dose activity, negative = inhibition, most hits filed as inhibitors; actives 41% (n = 1,600); further: nearly all actives have a fitted effect of over 65% in size
COP TGFb inh = blocks TGF-b signaling in HepG2 COP reporter | Potency, µM (top dose mostly 46.1 µM), inactives show top-dose activity, negative = inhibition, most hits filed as inhibitors | actives 3% (n = 1,600) | HepG2 COP-GFP TGF-b reporter, GFP fluorescence, 18 h; cells stimulated by added recombinant TGF-beta | shares compounds with TGFb SMAD3 inh; further: nearly all actives have a fitted effect of over 70% in size
* marks the source's active call; other numbers are inactive results; i = inactive; ? = inconclusive; . = no result shown. The call rests on the fitted dose curve; in most records, active means well fitted curve in the direction sought with a large enough effect; inconclusive means small, poorly fitted or top-dose-only effect, or another doubt; inactive means no such curve, though single readings can be large; an effect the other way counts as inactive or inconclusive. Potency means the concentration at half of the fitted maximal effect.

SMILES	HT1080-NT tox	S2 tox	TGFb SMAD3 inh	HepG2 tox-1	HT1080 IDH1KD tx	ATXN2 expr inh	TGFb CAGA inh	HepG2 tox-2	CCL64 TGFb inh	COP TGFb inh
C=C1C2=C(C(=O)N1OC)[C@@H](O)[C@@](C)(O)[C@@H](CCCCC)O2	?	?	12.6µM*	-25.6%	?	-8.7%	?	-1.5%	-6.9%	9.1%
O=C(C1CCC(=O)N(C2CCCCCC2)C1)N1CCN(c2ccccc2Cl)CC1 (stereo not given)	?	i	7.08µM*	-85.8%	0.8%	.	-28.6%	-19.8%	?	-0.5%
CC(=O)c1ccc(O)c(C(N)=O)c1	.	i	.	.	.	3.2%	.	.	.	.
CCOc1ccc(C(=O)N2CCc3cc(OC)c(OC)cc3C2COc2ccc3c(C)cc(=O)oc3c2)cc1OCC (stereo not given)	.	i	-2.7%	-30.8%	.	6.1%	.	.	.	.
CCOC(=O)C1CCN(C(=O)c2c(C)oc3c2C(=O)c2ccccc2C3=O)CC1	-5.9%	?	4.47µM*	2.82µM*	-14.7%	?	2.06µM*	5.17µM*	7.31µM*	5.8µM*
O=C(Nc1ccc(S(=O)(=O)Nc2ncccn2)cc1)c1cccc(Cl)c1	.	i	-5.2%	-2.8%	.	5.5%	.	.	.	.
O=C(Nc1cc(C(=O)NC2CCOCC2)c2c(c1)ncn2C1CCCC1)c1ccccc1	.	i	.	.	.	.	.	.	.	.
O=C(Nc1nc2ccc(F)cc2s1)C1CCN(S(=O)(=O)c2cc([N+](=O)[O-])ccc2Cl)CC1	?	i	11.2µM*	3.1%	?	?	9.2µM*	?	9.2µM*	27.8%
CCc1ccccc1Oc1nc(NCc2ccccc2)nc2ccsc12	?	i	11.2µM*	-26.0%	?	-18.0%	23.1µM*	?	16.4µM*	30.5%
CCn1cc2nc(SCc3ccc(F)cc3)n(CCc3ccccc3)c(=O)c2n1	.	?	?	-30.7%	.	?	.	.	.	.
O=C(CNC(=O)C1CCCCC1)OCC(=O)c1ccc(-c2ccccc2)cc1	.	.	31.3%	17.2%	.	.	.	.	.	.
C(=C\c1ccccc1)/CN1CCN(C(c2ccccc2)c2nnnn2C2CCCCC2)CC1 (stereo not given)	20.8%	i	-6.0%	-0.5%	7.3%	9.6%	.	.	.	.
COc1ccc(Cl)cc1Cn1c(C)c(C(=O)NCc2ccc(F)cc2)sc1=O	-29.6%	i	14.1µM*	1.9%	?	-37.6%	?	-21.1%	?	6.9%
CC(=O)Nc1ccc(SCCN2CCN(C)CCC2=O)cc1	.	.	6.6%	-4.4%	.	.	.	.	.	.
CN(C)c1ccc(-c2nn3c(-c4ccccc4Cl)nnc3s2)cc1	?	i	?	9.5%	?	-7.9%	4.61µM*	-4.5%	10.3µM*	-6.0%
COc1cc(C2c3cc4c(cc3OC(NCCc3ccccc3)C2C)OCO4)cc(OC)c1OC (stereo not given)	1.03µM*	i	?	-9.9%	1.03µM*	1.4%	?	-1.5%	16.4µM*	-9.7%
Cc1cc(/C=C2\SC(=S)NC2=O)c(C)n1-c1cccc(O)c1	-10.0%	?	-1.0%	-17.6%	-15.3%	73.8%	.	.	.	.
COc1ccccc1N1CCN(Cc2cc(Br)c(O)c3ncccc23)CC1	?	?	?	-37.4%	?	3.77µM*	?	-28.0%	4.11µM*	10.8%
Cc1ccc2c(Sc3ccc(Cl)cc3)c(C(=O)N3CCC(C)CC3)[nH]c2c1	.	?	?	-80.1%	.	-35.6%	.	.	.	.
C/C(=N/NC(=O)c1ccc(C(C)(C)C)cc1)c1ccccn1	7.31µM*	i	?	4.2%	5.8µM*	?	2.59µM*	?	9.2µM*	2.0%
CC(=O)NC(C)c1cc(Cl)c2ccccc2c1O (stereo not given)	.	i	?	-0.9%	.	-6.2%	.	.	.	.
CCCN(CCC)c1nc(-c2ccccc2F)nc2ccccc12	.	i	-21.5%	-11.9%	.	-9.8%	.	.	.	.
O=C(CN1C(=O)CCC1=O)c1ccc(-c2ccccc2)cc1	?	i	-1.1%	4.9%	25.4%	16.6%	.	.	.	.
Cc1cc(NC(=S)NC(=O)C2CC2)ccc1Br	-10.6%	i	3.98µM*	-2.1%	-8.1%	70.9%	0.82µM*	0.461µM*	?	25.1%
C(=C\c1ccccc1)/CN1CCN(C(c2ccnc3ccccc23)c2nnnn2C2CCCCC2)CC1 (stereo not given)	?	?	11.2µM*	-1.1%	?	?	18.4µM*	?	18.4µM*	45.6%
Cc1cc(S(=O)(=O)c2ccc(Cl)cc2)nc(S(=O)(=O)c2ccc(Cl)cc2)c1C#N	?	0.794µM*	7.08µM*	-118.5%	6.51µM*	.	5.8µM*	18.4µM*	1.84µM*	18.4µM*
CCOc1ccc(CNC(=O)CCS(=O)(=O)c2cc3c(cc2Cl)NC(=O)CO3)cc1OC	.	i	1.9%	1.1%	.	7.6%	.	.	.	.
CCS(=O)(=O)N1CC(CC#N)(n2cc(-c3ncnc4[nH]ccc34)cn2)C1	.	.	.	.	.	14.5%	.	.	.	.
Cc1coc2c(C)c3oc(=O)c(CCC(=O)NCCCn4ccnc4)c(C)c3cc12	-0.2%	i	?	-19.7%	-6.2%	-0.3%	.	.	.	.
